Structures are written as SMILES. The whole screen tested about 410,000 compounds, of which about 18,000 (4.4%) were called active. Inconclusive results (about 7%) are left out. The list comes from a sample in which actives are over-represented; it also holds similar structures and randomly drawn compounds. Unmarked numbers belong to inactive results. Rule as the data show it: active = activity change below about -60%; inconclusive = no clear call, values can overlap the other calls; inactive = above about -39%.
% is scaled to controls: 0 for no effect and ±100 for the full control effect.

The test is described as follows: qHTS Assay for inhibitors of the human cytomegalovirus (HCMV). The settings on record: HFF cells, HCMV-luciferase reporter, 72 h; at 57.5 µM; stronger effect = lower value. The essentials: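 Inhibition of viral replication was scored as loss of reporter luminescence in HFFs infected with HCMV-luciferase (MOI 1 PFU/cell) for 72 h; compounds tested at 2 doses, normalized to buffer and Salinomycin controls.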
For orientation: qHTS replaces the single test concentration by a dilution series.
Regarding `COc1cc(OC)c(C2C=C(C(=O)O)Nc3ncnn32)cc1OC` (stereo not drawn), the activity change, negative = inhibition was 6.4%.

For `Nc1ncnc2c1ncn2C1OC(CO)CC1O` (stereo not drawn), the activity change, negative = inhibition is 8.48%.

Turning to `Cc1nn2c(=O)cc(COC(=O)CNC(=O)c3ccc(F)cc3)nc2s1`, the activity change, negative = inhibition is -0.933%.

In the case of `CN(C)C(CNC(=O)c1cccc(S(=O)(=O)Nc2ccc(Br)cc2)c1)c1ccco1` (stereo not drawn), the activity change, negative = inhibition is -19.6%.

Consider `Cc1nc(NC(CC(C)C)C(=O)O)c2nc(C)oc2n1` (stereo not drawn), for which the activity change, negative = inhibition was -6.81%.

On to `Cc1ccc(CN(C(=O)COc2ccc(Cl)cc2C)C2CCS(=O)(=O)C2)o1` (stereo not drawn), for which the activity change, negative = inhibition is 51.5%.

As to `COc1ccc(NC(=O)c2ccco2)cc1NC(=O)COc1ccc(C)c(C)c1`, the activity change, negative = inhibition was 23.1%.

Regarding `COc1ccc(OCCCn2c(C3CC(=O)N(c4ccc(F)cc4)C3)nc3ccccc32)cc1` (stereo not drawn), the activity change, negative = inhibition is -13%.

For the compound `COc1ccc(-c2cnc(SCCNC(=O)c3ccc4c(c3)OCO4)[nH]2)cc1`, the activity change, negative = inhibition is -28.5%.

Take `CC(C)C12CN3CC(C(C)C)(CN(C1)C3c1ccc(OCc3ccccc3)cc1)C2=O` (stereo not drawn): the activity change, negative = inhibition was -7.28%.

Consider `Cc1cccc(NC(=O)C2CCCN2S(=O)(=O)c2cccc3nsnc23)c1C` (stereo not drawn), for which the activity change, negative = inhibition was 31.6%.

In the case of `COc1ccc(S(=O)(=O)N/N=C\c2ccc(OC)c(COc3ccc(C)cc3[N+](=O)[O-])c2)cc1`, the activity change, negative = inhibition was 12.7%.

In the case of `Cc1cc(C)c(NC(=O)CSc2nc3ccncc3[nH]2)c(C)c1`, the activity change, negative = inhibition was -3.75%.

Take `COc1cccc(CNS(=O)(=O)c2ccc3c(c2)N(C(C)=O)CCS3)c1`: the activity change, negative = inhibition is -73.4% (active).

Regarding `COc1ccccc1N1CCN(C(=O)c2cc(=O)c3cc(C)cc(C)c3o2)CC1`, the activity change, negative = inhibition was -72.5% (active).

With `O=C(COc1ccccc1)OCc1cc(=O)n2nc(-c3cccs3)sc2n1`, the activity change, negative = inhibition was 24.1%.

Consider `Cc1csc2nc(COC(=O)c3ccc(NC(=O)COc4ccccc4F)cc3)cc(=O)n12`, for which the activity change, negative = inhibition is 14.4%.

On to `CCOc1ccc(Nc2c(S(=O)(=O)c3ccccc3)cnc3ccccc23)cc1`, for which the activity change, negative = inhibition is -70% (active).

For the compound `COc1ccc(S(=O)(=O)N2CCCCC2c2cc(C(=O)NCc3ccc(F)cc3)no2)cc1` (stereo not drawn), the activity change, negative = inhibition is -15%.

Regarding `CCOc1ccc(NC(=O)c2c(NCc3cccc(OC)c3OC)sc3c2CCC3)cc1`, the activity change, negative = inhibition is 13%.

With `Cc1cc(-c2ccc(S(=O)(=O)N3CCN(c4cccc(C(F)(F)F)c4)CC3)s2)on1`, the activity change, negative = inhibition is -38.1%.

Regarding `Cc1nc(N2CCOCC2)c2c(C)c(C(=O)Nc3ccc(C(F)(F)F)cc3)sc2n1`, the activity change, negative = inhibition was -84.9% (active).

For the compound `O=C(CSc1ncnc2sccc12)NC1CCS(=O)(=O)C1` (stereo not drawn), the activity change, negative = inhibition is -22.5%.

As to `CN(C)C(CNC(=O)c1cccc(C#N)c1)c1ccco1` (stereo not drawn), the activity change, negative = inhibition is -2.12%.

For the compound `CCOC(=O)N1CCN(C(=O)C2CCN(S(=O)(=O)c3cc(Cl)ccc3OCC)CC2)CC1`, the activity change, negative = inhibition was -87% (active).

Regarding `CCOC(=O)c1c(NC(=O)Cc2coc3ccc(CC)cc23)sc2c1CCC2`, the activity change, negative = inhibition was 1.55%.

Regarding `COC(=O)c1ccccc1NC(=O)Cn1c(=O)n(-c2cccc(C(F)(F)F)c2)c(=O)c2c(C)c(C)sc21`, the activity change, negative = inhibition is -21.9%.

For `O=[N+]([O-])c1ccccc1-c1cc(-c2ccccc2[N+](=O)[O-])on1`, the activity change, negative = inhibition was 24.9%.

As for `CCOC(=O)c1c(NC(=O)c2cc(-c3ccc(Cl)cc3)on2)sc2c1CCCC2`, the activity change, negative = inhibition is 3.67%.

`COc1ccc(-n2c(C)nc3c(cnn3-c3ccc(F)cc3)c2=O)cc1`: the activity change, negative = inhibition is -33.7%.

For the compound `COCCNC(=O)c1cccc(-c2nc3c(NC4CCCCC4)nccc3[nH]2)c1`, the activity change, negative = inhibition was -4.46%.

For the compound `COc1ccc(CCNc2ncnc3onc(-c4ccc(Cl)cc4)c23)c(OC)c1`, the activity change, negative = inhibition was 0.256%.

Regarding `Cc1ccc(Nc2c(-c3ccc(C)cc3)nc3cnccn23)cc1`, the activity change, negative = inhibition was 31.2%.

As for `Cc1ccc(NC(=O)CSc2nc3c([nH]c4ccccc43)c(=O)n2-c2ccccc2)c(C)c1`, the activity change, negative = inhibition is -65.4% (active).

In the case of `COc1ccc(S(=O)(=O)Nc2cc3c(C(=O)OC(C)C)c(C)oc3c3ccccc23)cc1`, the activity change, negative = inhibition was 4.89%.

Turning to `O=C(NNC(=O)C(O)c1ccccc1)NC1CCCCC1` (stereo not drawn), the activity change, negative = inhibition is -11.7%.

Turning to `O=S(=O)(c1ccc2nc(N3CCN(c4cccc(Cl)c4)CC3)ccc2c1)N1CCCCC1`, the activity change, negative = inhibition was 6.51%.

On to `Cc1ccc(C(=O)N/N=C\c2cc(Br)c(Br)o2)cn1`, for which the activity change, negative = inhibition is -32.6%.

In the case of `CC(C)(O)C#Cc1ncc(C(F)(F)F)cc1Cl`, the activity change, negative = inhibition was -30.8%.

Turning to `COCCN(C(=O)CCC(=O)Nc1nccs1)C(C(=O)NC(C)(C)C)c1ccc(Cl)cc1` (stereo not drawn), the activity change, negative = inhibition was -6.27%.

For the compound `Cc1ccc(-c2nnc(Nc3ccc(C(=O)N(C)C)cc3)c3ccccc23)cc1S(N)(=O)=O`, the activity change, negative = inhibition was -17.4%.

For `COc1cccc(CCNC(=O)c2cccc(NC(=O)C3=C(C)OCCS3)c2)c1`, the activity change, negative = inhibition is -34.7%.

`COc1ccc(S(=O)(=O)N(C)C[C@H]2Oc3ccc(NS(=O)(=O)c4cccs4)cc3CC(=O)N([C@H](C)CO)C[C@H]2C)cc1`: the activity change, negative = inhibition is 8.23%.

Take `O=C(Nc1nnc(C2CC(=O)N(c3ccc(Cl)cc3)C2)s1)c1ccco1` (stereo not drawn): the activity change, negative = inhibition was 5.75%.

For the compound `CC1CCC(NS(=O)(=O)c2ccc3c(c2)CC(=O)N3)CC1` (stereo not drawn), the activity change, negative = inhibition is 23.2%.

As to `O=S(=O)(Nc1ccc2nc(-c3ccco3)[nH]c2c1)c1ccccc1`, the activity change, negative = inhibition is 16.8%.

Consider `Cn1ccnc1SCC(=O)Nc1ccc2c(c1)OCCO2`, for which the activity change, negative = inhibition was 147%.

For the compound `COc1ccccc1C1C2=C(COC2=O)Nc2cc3c(cc21)OCO3` (stereo not drawn), the activity change, negative = inhibition is -87.9% (active).

Consider `COc1ccc(/C=N/Nc2ccccc2C(=O)O)cc1`, for which the activity change, negative = inhibition is -64.5% (active).

On to `Cc1ccc(C(C)(C)C)c(OCCCCN2CCCC2)c1`, for which the activity change, negative = inhibition is -65.6% (active).

As to `COc1cccc(C(=O)NCc2ccc3c(c2)CCN3C(=O)c2ccncc2)c1`, the activity change, negative = inhibition is 8.47%.

Consider `Cc1ccc2nc(COc3ccccc3NC(=O)Nc3ccc(F)c(Cl)c3)cc(=O)n2c1`, for which the activity change, negative = inhibition is 9.77%.

`O=C(c1cccs1)c1cn(CCOc2ccc(Cl)cc2)c2ccccc12`: the activity change, negative = inhibition was -4.55%.

Turning to `CCC(CC)c1nn2cc(-c3ccccc3)nc2s1`, the activity change, negative = inhibition is -21.9%.

With `COc1cccc(NC(=O)c2nn(C34CC5CC(CC(C5)C3)C4)cc2[N+](=O)[O-])c1`, the activity change, negative = inhibition is -71.1% (active).

Turning to `Cc1cc(C)c(SCCc2ccncc2)c(C)c1`, the activity change, negative = inhibition was -63.8% (active).

Take `O=C(Nc1ccc(S(=O)(=O)N2CCC(c3nc4ccccc4s3)CC2)cc1)c1ccccc1F`: the activity change, negative = inhibition was -12.7%.

For the compound `CC[C@@H](C)[C@H](NC(=O)CCc1c(C)c2cc3c4c(oc3c(C)c2oc1=O)CCCC4)C(=O)O`, the activity change, negative = inhibition is -33.8%.

As for `Cc1cccn2c(=O)c(C(=O)NC(C)c3ccccc3)cnc12` (stereo not drawn), the activity change, negative = inhibition is -18.5%.

As for `C=CCN(c1ccc(C(=O)Nc2cc(C)cc(C)c2)cc1)S(C)(=O)=O`, the activity change, negative = inhibition was -28.7%.

For `COc1ccccc1NC(=O)Cn1cnc2ccc(S(=O)(=O)N3CCC(C)CC3)cc2c1=O`, the activity change, negative = inhibition was -5.25%.

Take `CC(=O)Nc1ccc(NC(=O)CCN2C(=O)C3CC=CCC3C2=O)cc1` (stereo not drawn): the activity change, negative = inhibition is 19.5%.

Take `Fc1ccc(-n2ncc3c(Nc4ccc(Oc5ccccc5)cc4)ncnc32)cc1`: the activity change, negative = inhibition is -35.2%.

On to `Cc1ccc(C)c(N2CCN(C(=O)Cn3nc(C)c4sc5ccccc5c4c3=O)CC2)c1`, for which the activity change, negative = inhibition is 23.4%.

For `COC(=O)c1ccc(NC(=O)c2cnn(-c3ccc(Cl)cc3)c2C2CCN(C(=O)OC(C)(C)C)CC2)cc1`, the activity change, negative = inhibition is 0% (active).

Regarding `Cc1ccc(OCC(=O)Nc2ccc(C(=O)O)cc2NC(=O)COc2ccc(C)c(C)c2)cc1C`, the activity change, negative = inhibition is -98.3% (active).

Consider `CCN(CC)S(=O)(=O)c1cccc(NC(=O)c2ccc(S(=O)(=O)N3CCCC3)cc2)c1`, for which the activity change, negative = inhibition was -65.5% (active).

As for `CCn1nc(C)c(NC(=O)/C=C/c2ccc(OC)c(COc3ccc(Br)cc3)c2)c1C`, the activity change, negative = inhibition was -68% (active).

With `CCOc1ccc(CCNC(=O)C2CCN(c3ccc(N4CCOCC4)nn3)CC2)cc1OCC`, the activity change, negative = inhibition was 2.74%.

As to `O=C(NCCCO)C(=O)Nc1c2c(nn1-c1ccccc1)CSC2`, the activity change, negative = inhibition was -2.71%.

Regarding `Cc1ccc(S(=O)(=O)Nc2ccc(F)c(S(=O)(=O)N3CCOCC3)c2)cc1`, the activity change, negative = inhibition is 11.9%.

`Cc1cccc(OC(C)C(=O)N2CCc3ccccc3C2)c1` (stereo not drawn): the activity change, negative = inhibition was -31.1%.

`COc1cc(C(=O)N(C)Cc2cccc(OC)c2OC)ccc1OCC(=O)Nc1cccc(C(F)(F)F)c1`: the activity change, negative = inhibition is -86.1% (active).

Consider `Cc1cc(C)cc(OC(C)C(=O)Nc2nc3c(s2)CCCC3)c1` (stereo not drawn), for which the activity change, negative = inhibition was -26.6%.

Regarding `N#Cc1cccc(NC(=O)C2CCCN(C(=O)c3ccc(Cl)cc3)C2)c1` (stereo not drawn), the activity change, negative = inhibition is -66% (active).

Regarding `Cc1c(C(=O)N(C)C)sc2c1c(=O)n(-c1ccc(F)cc1)c(=O)n2CC(=O)N(C)c1ccccc1`, the activity change, negative = inhibition was 7.53%.

Turning to `O=S(=O)(NCC(c1ccccc1)N1CCc2ccccc21)c1ccccc1` (stereo not drawn), the activity change, negative = inhibition was 1.26%.

`CCC(C)NCC(=O)Nc1ccc([N+](=O)[O-])cc1C(=O)Nc1ccccc1F` (stereo not drawn): the activity change, negative = inhibition was 20.4%.

In the case of `O=C1COCc2ccc(-c3cc4ccccc4o3)cc2N1CC1CC1`, the activity change, negative = inhibition was -2.65%.

For `O=C(CC(c1cccs1)N1Cc2ccccc2C1=O)Nc1ccc(F)cc1F` (stereo not drawn), the activity change, negative = inhibition was 5.86%.

Regarding `CCN1CCN(CCCNC(=O)c2cnn(-c3ccc(C)cc3C)c2C2CCN(C(=O)OC(C)(C)C)CC2)CC1`, the activity change, negative = inhibition is -13.5%.

As to `COc1ccc2c(c1)c(=Cc1ccc(N(C)C)cc1)c1cc(-c3ccccc3)[n+](C)n12`, the activity change, negative = inhibition is -99.1% (active).

In the case of `Cc1ccc(-c2cc(C(=O)Oc3ccccc3Cl)no2)cc1C`, the activity change, negative = inhibition is 81.2%.

Take `CCOc1cc(C(=O)Nc2nnc3n2CCS3)cc(OCC)c1OCC`: the activity change, negative = inhibition is -4.78%.

Take `CCCCN(C)c1nnc(NC(=O)Nc2ccc(Br)c(C)c2)s1`: the activity change, negative = inhibition is -4.35%.

For the compound `CCN(CC)S(=O)(=O)c1ccc(NC(=O)c2cccnc2Cl)c(NC(=O)c2cccnc2Cl)c1`, the activity change, negative = inhibition was -100% (active).

In the case of `COc1ccc(CNCCc2c[nH]c3ccccc23)cc1OC`, the activity change, negative = inhibition is 4.34%.

As for `CCCCC(CC)CNC(=O)C1CCN(S(=O)(=O)c2cccc3nsnc23)CC1` (stereo not drawn), the activity change, negative = inhibition was -8.64%.
